# “And” between values parts separate entries of the source, which are not always exact repeats. Equal values may be shown once. The campaign covered roughly 2,000 compounds. About 100 (5%) were called active. Rule as the data show it: active = z-score above about 2; inactive = the rest. This excerpt belongs to a sample that is enriched for actives. Where a structure was tested more than once in an assay, its records may differ in their call. Positions of bridges follow the written chain, without caps; N, C: chain ends. Non-standard residues stand in square brackets, D forms with d. Residues, ends and D or L forms follow the SMILES beside them. hArg = N=C(N)NCCCC[CH](N)C(=O)O; Mpa = O=C(O)CCS
# Test: supercomplex reporter luminescence per Hoechst cell count – Hoechst nuclei count (AID 1645838);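 also: control cybrid cells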;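 as to z-score: higher means more mitochondrial supercomplex formation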
# Settings: Cells, luminescence/Hoechst cell count ratio; for z-score: stronger effect = higher value; for cell count: measured here: cell number, Hoechst nuclei count
# [1] = library stock concentration (final well concentration not given) 46 uM
# [2] = library stock concentration (final well concentration not given) 278 uM
# [3] = library stock concentration (final well concentration not given) 1.67 mM
# [4] = library stock concentration (final well concentration not given) 10 mM
# [5] = library stock concentration (final well concentration not given) 80 uM
# [6] = library stock concentration (final well concentration not given) 400 uM
# [7] = library stock concentration (final well concentration not given) 2 mM
smiles,measurement,setting,value
CCCCCCCCCCCCCCC(F)C(=O)O (stereo unspecified),z-score,,-0.112 (inactive)
same,cell count,,5870
CC(C)CCOc1ccc(N)cc1,z-score,,-0.619 (inactive)
same,cell count,,5370
N=C(N)c1ccc2cc(OC(=O)c3ccc(N=C(N)N)cc3)ccc2c1,z-score,[1],0.0192 (inactive)
same,z-score,[2],0.31 (inactive)
same,z-score,[3],-0.356 (inactive)
same,z-score,[4],-0.0213 (inactive)
same,cell count,[1],6960
same,cell count,[2],6430
same,cell count,[3],7070
same,cell count,[4],6560
O=C(O)c1ccc(Nc2ncc3c(n2)-c2ccc(Cl)cc2C(c2c(F)cccc2F)=NC3)cc1,outcome,library stock 10 mM,inactive; censored for cell count
same,z-score,[5],-0.747 (inactive)
same,z-score,[6],-0.464 (inactive)
same,z-score,[7],-0.071 (inactive)
same,cell count,[5],4990
same,cell count,[6],4350
same,cell count,[7],3530
Cc1cnc(Nc2ccc(F)cc2Cl)nc1-c1c[nH]c(C(=O)NC(CO)c2cccc(Cl)c2)c1 (stereo unspecified),outcome,library stock 10 mM,inactive; censored for cell count
same,z-score,[1],-0.208 (inactive)
same,z-score,[2],-0.12 (inactive)
same,z-score,[3],2.01 (active)
same,cell count,[1],6210
same,cell count,[2],6120
same,cell count,[3],3060
COc1cc(Nc2ncc3c(n2)-c2ccc(Cl)cc2C(c2c(F)cccc2OC)=NC3)ccc1C(=O)O,outcome,library stock 1.67 mM,inactive; censored for cell count
same,outcome,library stock 10 mM,inactive; censored for cell count
same,z-score,[1],-0.133 (inactive)
same,z-score,[2],1.85 (inactive)
same,cell count,[1],5510
same,cell count,[2],2620
CC(Cc1cc2c(c(C(N)=O)c1)N(CCCO)CC2)NCCOc1ccccc1OCC(F)(F)F (stereo unspecified),z-score,[5],-1.47 (inactive)
same,z-score,[6],-1.87 (inactive)
same,z-score,[7],-2.9 (inactive)
same,z-score,[4],-3.02 (inactive)
same,cell count,[5],5980
same,cell count,[6],5330
same,cell count,[7],5440
same,cell count,[4],5520
COc1ccc(Br)c(-c2nc3ccccc3c(=O)o2)c1,outcome,library stock 10 mM,inactive; censored for cell count
same,z-score,[5],-0.298 (inactive)
same,z-score,[6],-0.159 (inactive)
same,z-score,[7],-0.345 (inactive)
same,cell count,[5],5250
same,cell count,[6],5070
same,cell count,[7],5030
O=c1[nH]oc2cc(Cl)ccc12,z-score,[1],-0.28 (inactive)
same,z-score,[2],0.381 (inactive)
same,z-score,[3],-0.301 (inactive)
same,z-score,[4],0.402 (inactive)
same,cell count,[1],6680
same,cell count,[2],6710
same,cell count,[3],6630
same,cell count,[4],6300
O=P(O)(O)OC1C(O)C(OP(=O)(O)O)C(O)C(OP(=O)(O)O)C1O (stereo unspecified),z-score,,-0.332 (inactive)
same,cell count,,5290
CC(C)CC(NC(=O)NC(CCC(=O)O)C(=O)O)C(=O)O (stereo unspecified),z-score,[1],-0.295 (inactive)
same,z-score,[2],0.0106 (inactive)
same,z-score,[3],0.469 (inactive)
same,z-score,[4],0.233 (inactive)
same,cell count,[1],6480
same,cell count,[2],6530
same,cell count,[3],6460
same,cell count,[4],6410
Cc1cc(C)c(/C=C2\C(=O)Nc3ccccc32)[nH]1,z-score,,-0.647 (inactive)
same,cell count,,5700
COc1cc(=C2C=c3ccccc3=N2)[nH]c1=Cc1[nH]c(C)cc1C,z-score,[5],0.065 (inactive)
same,z-score,[6],2.07 (active)
same,z-score,[7],3.14 (active)
same,z-score,[4],1.08 (inactive)
same,cell count,[5],5750
same,cell count,[6],1640
same,cell count,[7],1600
same,cell count,[4],1560
CCCC(NC(C)C(=O)N1C(C(=O)O)C[C@H]2CCCC[C@@H]21)C(=O)OCC (stereo partly specified),z-score,[5],-0.394 (inactive)
same,z-score,[6],0.104 (inactive)
same,z-score,[7],-0.276 (inactive)
same,z-score,[4],-0.453 (inactive)
same,cell count,[5],5070
same,cell count,[6],4880
same,cell count,[7],5080
same,cell count,[4],5340
CCCCCCCCC#CCC#CCC#CCCCC(=O)O,z-score,,0.153 (inactive)
same,cell count,,5310
CCCCC1C(=O)CC[C@H]2[C@@H]1CC(=O)[C@@H]2CCCCCCC(=O)O (stereo partly specified),z-score,,-0.162 (inactive)
same,cell count,,5440
CC/C=C\C/C=C\C/C=C\CCCCCCCC(=O)OCC,z-score,,-0.911 (inactive)
same,cell count,,5260
NC(=O)Nc1cc(-c2cccc(F)c2)sc1C(=O)NC1CCCNC1 (stereo unspecified),outcome,library stock 400 µM,inactive; censored for cell count
same,outcome,library stock 2 mM,inactive; censored for cell count
same,outcome,library stock 10 mM,inactive; censored for cell count
same,z-score,[5],0.798 (inactive) and 2.01 (active)
same,z-score,[6],2.61 (active)
same,cell count,[5],3580 and 3980
same,cell count,[6],1750
O=C(NC1CCN(CC(F)(F)F)CC1)c1ccc(-c2cccc(F)c2)nc1,z-score,[1],-0.25 (inactive)
same,z-score,[2],0.0438 (inactive)
same,z-score,[3],-0.291 (inactive)
same,z-score,[4],-0.236 (inactive)
same,cell count,[1],6960
same,cell count,[2],6520
same,cell count,[3],7210
same,cell count,[4],7340
NC(=O)Nc1sc(-c2ccc(F)cc2)cc1C(N)=O,outcome,library stock 10 mM,inactive; censored for cell count
same,z-score,[1],-0.164 (inactive)
same,z-score,[2],0.156 (inactive)
same,z-score,[3],1.6 (inactive)
same,cell count,[1],6530
same,cell count,[2],6190
same,cell count,[3],4790
Cc1ccc(NC(=O)c2ccc(CN3CCN(C)CC3)cc2)cc1Nc1nccc(-c2cccnc2)n1,z-score,[5],-0.201 (inactive)
same,z-score,[6],-0.672 (inactive)
same,z-score,[7],-0.269 (inactive)
same,z-score,[4],-0.486 (inactive)
same,cell count,[5],4460
same,cell count,[6],4540
same,cell count,[7],4320
same,cell count,[4],4680
Cc1cn(-c2cc(NC(=O)c3ccc(C)c(Nc4nccc(-c5cccnc5)n4)c3)cc(C(F)(F)F)c2)cn1,z-score,[5],-0.15 (inactive)
same,z-score,[6],-0.0425 (inactive)
same,z-score,[7],0.192 (inactive)
same,z-score,[4],1.64 (inactive)
same,cell count,[5],5660
same,cell count,[6],5720
same,cell count,[7],5660
same,cell count,[4],3260
Cc1ccc(NC(=O)c2ccc(CN3CCC(N(C)C)C3)c(C(F)(F)F)c2)cc1Nc1nccc(-c2cncnc2)n1 (stereo unspecified),z-score,[5],0.0204 (inactive)
same,z-score,[6],0.323 (inactive)
same,z-score,[7],1.69 (inactive)
same,z-score,[4],4.49 (active)
same,cell count,[5],5990
same,cell count,[6],5640
same,cell count,[7],4410
same,cell count,[4],2490
O=C(O)CCC/C=C\C[C@@H]1[C@@H](/C=C/[C@@H](O)C2CCCCC2)[C@H](O)C[C@@H]1O,z-score,,-0.293 (inactive)
same,cell count,,5180
O=C1C[C@@H]2[C@@H](/C=C/[C@@H](O)COc3cccc(C(F)(F)F)c3)[C@H](O)C[C@@H]2O1,z-score,,0.782 (inactive)
same,cell count,,5240
COc1cc(N2CCOCC2)ccc1Nc1ncc(F)c(Nc2ccccc2NS(C)(=O)=O)n1,z-score,[5],-0.351 (inactive)
same,z-score,[6],-0.312 (inactive)
same,z-score,[7],0.0927 (inactive)
same,z-score,[4],3.16 (active)
same,cell count,[5],5830
same,cell count,[6],5470
same,cell count,[7],5120
same,cell count,[4],1690
CNC(=O)c1ccccc1Nc1nc(Nc2ccc(N3CCOCC3)cc2OC)ncc1Cl,outcome,library stock 2 mM,inactive; censored for cell count
same,outcome,library stock 10 mM,inactive; censored for cell count
same,z-score,[5],-0.243 (inactive)
same,z-score,[6],-0.00453 (inactive)
same,cell count,[5],6320
same,cell count,[6],5260
COc1cc(N2CCC(N3CCN(C)CC3)CC2)ccc1Nc1ncc(Cl)c(Nc2ccccc2S(=O)(=O)C(C)C)n1,outcome,library stock 10 mM,inactive; censored for cell count
same,z-score,[5],0.0842 (inactive)
same,z-score,[6],0.241 (inactive)
same,z-score,[7],1.15 (inactive)
same,cell count,[5],4260
same,cell count,[6],4220
same,cell count,[7],3560
CCC(O)/C=C/C=O (stereo unspecified),z-score,,0.341 (inactive)
same,cell count,,4950
O=C1C(=Cc2cn(-c3ccccc3)nc2-c2ccc(OCc3ccc(Cl)cc3)cc2)SC(=S)N1CCS(=O)(=O)O,z-score,[5],0.0314 (inactive)
same,z-score,[6],0.372 (inactive)
same,z-score,[7],-0.323 (inactive)
same,z-score,[4],-0.219 (inactive)
same,cell count,[5],5380
same,cell count,[6],4640
same,cell count,[7],5180
same,cell count,[4],4960
c1ccc(Nc2nc3c(s2)CCCc2[nH]ncc2-3)nc1,z-score,[1],-0.0827 (inactive)
same,z-score,[2],-0.00166 (inactive)
same,z-score,[3],-0.105 (inactive)
same,z-score,[4],0.335 (inactive)
same,cell count,[1],6250
same,cell count,[2],5830
same,cell count,[3],6080
same,cell count,[4],5550
CC(C)C1C(=O)NC(CCCN=C(N)N)C(=O)NCC(=O)NC(CC(=O)O)C(=O)NC(Cc2ccccc2)C(=O)N1C (stereo unspecified),z-score,[5],0.68 (inactive)
same,z-score,[6],0.227 (inactive)
same,z-score,[7],0.518 (inactive)
same,z-score,[4],5.23 (active)
same,cell count,[5],5020
same,cell count,[6],5060
same,cell count,[7],4260
same,cell count,[4],1780
NC(=O)C1CSSCCC(=O)NC(CCCCN=C(N)N)C(=O)NCC(=O)NC(CC(=O)O)C(=O)NC(Cc2c[nH]c3ccccc23)C(=O)N2CCCC2C(=O)N1 (stereo unspecified) ([Mpa][hArg]GDWPC-NH2; disulfide 1-7; configuration not given here),z-score,[1],-0.201 (inactive)
same,z-score,[2],-0.18 (inactive)
same,z-score,[3],-0.38 (inactive)
same,z-score,[4],-0.0485 (inactive)
same,cell count,[1],5770
same,cell count,[2],5930
same,cell count,[3],6620
same,cell count,[4],5820
CCCCC[C@H](O)/C=C/[C@@H]1[C@@H](C/C=C\CCCCOC)[C@@H](O)C[C@H]1O,z-score,,-0.514 (inactive)
same,cell count,,5540
CCCCC[C@@H](O)[C@H]1C(=O)O[C@H](C)[C@@H](O)/C=C/C=C/C=C/C=C/C=C(\C)[C@@H](O)C[C@H](O)C[C@H](O)C[C@H](O)C[C@H](O)C[C@H](O)C[C@@H]1O,z-score,,0.375 (inactive)
same,cell count,,5780
Cc1cc(-c2ccccc2)nc2cc(C(=O)Nc3cccc(O)c3)nn12,z-score,[5],0.0171 (inactive)
same,z-score,[6],0.0308 (inactive)
same,z-score,[7],-0.473 (inactive)
same,z-score,[4],-0.672 (inactive)
same,cell count,[5],5500
same,cell count,[6],5070
same,cell count,[7],5150
same,cell count,[4],5110

# — PubChem BioAssay AID1645838 (ICCB-Longwood Screening Facility, Harvard Medical School, 2021)
